Each sequence was assayed against PCP2 (assay: pooled miR-30 sensor sort-seq; sequence = guide strand). Conditions: shRNA.
Work on TTTCTGTGCTCCGTCCTTGGAC yielded a sensor-assay potency score (higher = more potent) of -1.03.
Work on TCCATGAGGCTGTCCATCTCGG yielded a sensor-assay potency score (higher = more potent) of -1.39.
With TCGTTTCTGTGCTCCGTCCTTG the sensor-assay potency score (higher = more potent) was -0.435.
Work on ACACGTTGGTCATCCATGCGGC yielded a sensor-assay potency score (higher = more potent) of -0.873.
ATGAGGCTGTCCATCTCGGGGG showed a sensor-assay potency score (higher = more potent) of -1.33.
TTGGTGGTCTGGCCCGGCCCGG showed a sensor-assay potency score (higher = more potent) of -1.82.
In the case of TTCTGTGCTCCGTCCTTGGACC, the sensor-assay potency score (higher = more potent) was -1.15.
For TGTCACACGTTGGTCATCCATG, the sensor-assay potency score (higher = more potent) was -1.21.
TGAAGAAGCCCTCCTGGTCTGG gave a sensor-assay potency score (higher = more potent) of -1.06.
For TTGCAGTGAACAGCGCTGTCCC, the sensor-assay potency score (higher = more potent) was -0.308.
For TGAACAGCGCTGTCCCTCCATC, the sensor-assay potency score (higher = more potent) was -1.32.
Work on TGACTGTCACACGTTGGTCATC yielded a sensor-assay potency score (higher = more potent) of -1.61.

These sequences were tested against PCSK5 in the same assay as above. Conditions: shRNA.
With TTGATTTGTCGGTCTGTGCTCT the sensor-assay potency score (higher = more potent) was 0.6.
With TTCCATTGAAATGAAACTGTGG the sensor-assay potency score (higher = more potent) was -0.149.
TTTGCTTCAACCATGTCCGTGA gave a sensor-assay potency score (higher = more potent) of 0.588.
Sequence TAGTGCAAACAGTCATTGCAGT has a sensor-assay potency score (higher = more potent) of -0.552.
TTGAAAGCAATTCCGACTGTGC gave a sensor-assay potency score (higher = more potent) of -0.25.
TTGTACAGTTCTTGAATCCTGG was tested, and the sensor-assay potency score (higher = more potent) was -0.113.
In the case of TTGTCTTGATTTGTCGGTCTGT, the sensor-assay potency score (higher = more potent) was 0.944.
Work on TTTTGCTTCAACCATGTCCGTG yielded a sensor-assay potency score (higher = more potent) of -0.77.
ATAGCTGATACTACAGCTCTGC was tested, and the sensor-assay potency score (higher = more potent) was -0.314.
For TTGATGAATCCGTACTTGCTGG, the sensor-assay potency score (higher = more potent) was -0.268.
Work on TTTGACACATTCCTAAGTCTAA yielded a sensor-assay potency score (higher = more potent) of -0.793.

Source: the OligoGym collection
Note: reference of the scale not given here.
